This passage reports outcome and AC50 results from PubChem BioAssay (EPA / NIEHS).

Each structure is given as a SMILES string. Inconclusive results are not listed. The source made the active and inactive calls. How the source made its calls, unless noted: active means hit-call score of the fitted dose curve at least 0.9, where 1 is the maximum; inactive means score below 0.9.

For test [1], the target named is Paired box protein Pax-6 (Homo sapiens) (UniProt P26367). In words: ATG_Pax6_CIS: Attagene CIS-FACTORIAL HepG2 Assay for human Paired Box 6 (PAX6) (AID 2282956). As to conditions: HepG2 CIS-FACTORIAL PAX6 reporter transcription, RNA readout; actives raise or lower the signal. The essentials:
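Transient MRTU transfection of HepG2 → compound exposure 24 h → TriZol RNA, oligo(dT) RT → PCR, 6-FAM primer extension, HpaI cut → capillary electrophoresis; activity fitted both directions against DMSO.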

Test [2] can be described thus: ATG_PXRE_CIS: Attagene CIS-FACTORIAL HepG2 Assay for human Pregnane X Receptor Element (PXRE) (AID 2282957). The note with it: HepG2 Attagene CIS-FACTORIAL PXRE reporter, mRNA; actives raise or lower the signal. The essentials: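 Transiently transfected HepG2 cells were dosed and incubated for 24 h. RNA was then isolated, DNase-treated, reverse-transcribed and reporter sequences amplified. Labeled, HpaI-digested fragments were quantified by capillary electrophoresis against DMSO.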

Test [3] is described as follows: ATG_PPRE_CIS: Attagene CIS-FACTORIAL HepG2 Assay for human Peroxisome Proliferator-activated Response Element (PPRE) (AID 2282958). The note with it: HepG2 PPRE cis-element reporter, Attagene transcription factor profiling; actives raise or lower the signal. The method, boiled down:
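Read-out: fluorescent reporter mRNA fragments resolved by capillary electrophoresis after RT-PCR. HepG2 cells carried transiently transfected PPRE-driven cis reporter constructs and were dosed for 24 h; gain or loss of signal fitted relative to DMSO.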

The nature of test [4]: ATG_RORE_CIS: Attagene CIS-FACTORIAL HepG2 Assay for human RAR-related Orphan Receptor Element (RORE) (AID 2282959). As to conditions: HepG2 Attagene cis-factorial RORE reporter, mRNA; actives raise or lower the signal. The essentials:
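Readout: fluorescent reporter mRNA by RT-PCR plus capillary electrophoresis, 24 h after dosing transfected HepG2 cells. Endogenous transcription factor activity on a cis promoter element is measured. Gain or loss of signal fitted against DMSO.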

The nature of test [5]: ATG_Sox_CIS: Attagene CIS-FACTORIAL HepG2 Assay for human SRY-box transcription factor (SOX) (AID 2282960). As to conditions: HepG2 Attagene cis-factorial SOX reporter, mRNA; actives raise or lower the signal. The method, boiled down: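 Read-out: fluorescent RT-PCR products of SOX1-linked reporter transcripts resolved by capillary electrophoresis, fitted bidirectionally against DMSO. Transiently transfected HepG2 cells, 24 h after chemical exposure, endogenous transcription factor activity.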

The target in test [6] is Transcription factor Sp1 (Homo sapiens) (UniProt P08047). Description: ATG_Sp1_CIS: Attagene CIS-FACTORIAL HepG2 Assay for human Specificity Protein 1 (Sp1) (AID 2282961). The note with it: HepG2 Sp1 cis-reporter transcription, actives raise or lower the signal. The method, boiled down: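 Read-out: fluorescence of 6-FAM-labeled, HpaI-digested RT-PCR products separated by capillary electrophoresis. HepG2 cells carried transfected cis-element reporter units and were exposed to chemicals for 24 h; gain or loss of signal fitted relative to DMSO.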

The nature of test [7]: ATG_SREBP_CIS: Attagene CIS-FACTORIAL HepG2 Assay for human Sterol Regulatory Element Binding (SREBP) (AID 2282962). As to conditions: HepG2 Attagene cis-factorial SREBP reporter, mRNA; actives raise or lower the signal. The essentials:
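Transfected HepG2 (cis-regulated reporter library, endogenous TFs) → compound 24 h → total RNA → oligo(dT) RT → reporter-specific PCR → FAM primer extension, HpaI cut → CE fluorescence. Fit bidirectional vs DMSO.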

Test [8] concerns the target Signal transducer and activator of transcription 3 (Homo sapiens) (UniProt P40763). In words: ATG_STAT3_CIS: Attagene CIS-FACTORIAL HepG2 Assay for human Signal Transducer and Activator of Transcription 3 (STAT3) (AID 2282963). As to conditions: HepG2, Attagene cis-factorial STAT3 reporter transcription; actives raise or lower the signal. The essentials:
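After a 24 h compound incubation, total RNA from MRTU-transfected HepG2 cells was converted to cDNA and reporter sequences PCR-amplified, labelled and profiled by capillary electrophoresis. Gain and loss of signal were referenced to DMSO.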

A short description of test [9]: ATG_TA_CIS: Attagene CIS-FACTORIAL HepG2 Assay for human TA Basal Promoter (AID 2282964). As to conditions: HepG2 Attagene CIS-factorial TA basal promoter reporter; actives raise or lower the signal. The method, boiled down: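 Fluorescence from labelled RT-PCR reporter fragments, separated by capillary electrophoresis, gives the signal. Cells: HepG2 transiently carrying multiple reporter units, 24 h chemical dosing. Gain or loss relative to DMSO.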

Test [10] can be described thus: ATG_TAL_CIS: Attagene CIS-FACTORIAL HepG2 Assay for human TAL Basal Promoter (AID 2282966).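 Further: background control endpoint measuring basal TAL promoter reporter mRNA not a specific factor.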 The note with it: HepG2 Attagene cis-factorial TAL promoter reporter; actives raise or lower the signal. The essentials:
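Readout: reporter mRNA, fluorescence by CE. System: HepG2, transient multi-reporter transfection, endogenous TF activity. Exposure: 24 h. Analysis: bidirectional, DMSO-normalized; background control.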

Test [11] is described as follows: ATG_VDRE_CIS: Attagene CIS-FACTORIAL HepG2 Assay for human Vitamin D Receptor Element (VDRE) (AID 2282968). As to conditions: HepG2 VDRE cis-reporter transcription, actives raise or lower the signal. The essentials:
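In transiently transfected HepG2 liver cells, gain or loss of reporter mRNA after 24 h exposure is scored relative to DMSO, using fluorescence detection by capillary electrophoresis of RT-PCR products.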

In test [12] the target is X-box-binding protein 1 (Homo sapiens) (UniProt P17861). Description: ATG_Xbp1_CIS: Attagene CIS-FACTORIAL HepG2 Assay for human X-box Binding Protein 1 (XBP1) (AID 2282972). As to conditions: HepG2 XBP1 cis-element reporter, Attagene multiplex; actives raise or lower the signal. The method, boiled down: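 HepG2, transient MRTU transfection (cis-promoter driven), 24 h compound exposure. Total RNA → oligo(dT) RT → PCR → 6-FAM labeling → HpaI cut → CE. Bidirectional fit vs DMSO.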

Test [13] is described as follows: ATG_M_19_TRANS: Attagene TRANS-FACTORIAL HepG2 Assay for M19 Transcription Factor (Internal Marker) (AID 2282974; active means hit-call score of the fitted dose curve at least 0.9, where 1 is the maximum). As to conditions: HepG2 Attagene TRANS-FACTORIAL M19 internal marker reporter. The essentials: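 24 h chemical exposure of transiently transfected HepG2 (MRTU library). RNA → oligo(dT) RT → PCR → 6-FAM labelling → HpaI cut → CE fluorescence. Positive-direction fit vs DMSO baseline; background internal-marker readout.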

In test [14] the target is Estrogen-related receptor gamma (Homo sapiens) (UniProt P62508). Description: ATG_ERRg_TRANS: Attagene TRANS-FACTORIAL HepG2 Assay for human Estrogen-Related Receptor gamma (ERRg) (AID 2282977; active means hit-call score of the fitted dose curve at least 0.9, where 1 is the maximum;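 further: hits increase reporter signal over DMSO so potencies reflect activators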). The note with it: HepG2 Attagene TRANS reporter, ERRg transactivation. The essentials:
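HepG2 cells transiently transfected with multiplexed GAL4-UAS reporter units and chimeric NR-Gal4 constructs were exposed to test chemicals for 24 h. Reporter mRNA was measured by RT-PCR, 6-FAM primer extension, HpaI digestion and capillary electrophoresis; gain-of-signal versus DMSO.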

Test [15] in a line: ATG_TCF_b_cat_CIS: Attagene CIS-FACTORIAL HepG2 Assay for human T-Cell-Factor with beta-catenin (TCF/b-cat) (AID 2282965). As to conditions: HepG2 TCF/beta-catenin cis-reporter transcription, actives raise or lower the signal. The essentials:
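Measured: reporter mRNA in HepG2 transiently transfected with cis-promoter reporter units, 24 h after chemical addition. Fitting was bidirectional, DMSO as negative control.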

The nature of test [16]: ATG_TGFb_CIS: Attagene CIS-FACTORIAL HepG2 Assay for human Transforming Growth Factor (TGF) (AID 2282967). The note with it: HepG2 Attagene CIS TGFb reporter, mRNA transcription; actives raise or lower the signal. The essentials: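 Bidirectional fitting relative to DMSO gave the endpoint. Underlying data: reporter mRNA from HepG2 cells carrying transiently transfected cis-regulated reporter constructs, harvested 24 h after dosing and analyzed by RT-PCR and capillary electrophoresis.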

Test [17] can be described thus: ATG_GAL4_TRANS: Attagene TRANS-FACTORIAL HepG2 Assay for GAL4 (Internal Marker) (AID 2282976; active means hit-call score of the fitted dose curve at least 0.9, where 1 is the maximum). The note with it: HepG2 Attagene TRANS GAL4 internal marker reporter. The essentials: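 Fluorescence from capillary electrophoresis of labelled RT-PCR products quantifies reporter mRNA induction after 24 h dosing of HepG2 cells carrying transfected GAL4-UAS reporter transcription units. Vehicle DMSO serves as baseline.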

In test [18] the target is Nuclear receptor subfamily 1 group I member 3 (Homo sapiens) (UniProt Q14994). In words: ATG_CAR_TRANS: Attagene TRANS-FACTORIAL HepG2 Assay for human Constitutive Androstane Receptor (CAR) (AID 2282969; active means hit-call score of the fitted dose curve at least 0.9, where 1 is the maximum;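 further: activators raise reporter mRNA above DMSO so AC50 marks induction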). The note with it: HepG2 Attagene TRANS-FACTORIAL CAR reporter. The method, boiled down:
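Readout is reporter mRNA induction, quantified by fluorescent primer extension and capillary electrophoresis after RT-PCR. Cells were HepG2 transiently carrying chimeric NR-Gal4 constructs with GAL4-UAS reporters, treated for 24 h; activity scored upward from DMSO.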

Test [19] has as its target Estrogen receptor (Homo sapiens) (UniProt P03372). In words: ATG_ERa_TRANS: Attagene TRANS-FACTORIAL HepG2 Assay for human Estrogen Receptor alpha (ERa) (AID 2282970; active means hit-call score of the fitted dose curve at least 0.9, where 1 is the maximum). As to conditions: HepG2 Attagene TRANS ERa GAL4 reporter, mRNA. The method, boiled down: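 Transactivation via ERa-Gal4 chimera in HepG2; 24 hour incubation; reporter mRNA detected by fluorescence RT-PCR and capillary electrophoresis.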

The target of test [20] is Steroid hormone receptor ERR1 (Homo sapiens) (UniProt P11474). In words: ATG_ERRa_TRANS: Attagene TRANS-FACTORIAL HepG2 Assay for human Estrogen-Related Receptor alpha (ERRa) (AID 2282971; active means hit-call score of the fitted dose curve at least 0.9, where 1 is the maximum). As to conditions: HepG2 Attagene TRANS reporter, ERRa transactivation. The essentials:
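HepG2 cells were transiently transfected with multiple GAL4-UAS reporter units, then dosed with compound for 24 h. Total RNA was reverse-transcribed, reporter cDNA PCR-amplified and fluorescently labelled, and fragments resolved by capillary electrophoresis; induction was compared with DMSO.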

X-box-binding protein 1 (Homo sapiens), sequence (P17861 whole entry, looked up): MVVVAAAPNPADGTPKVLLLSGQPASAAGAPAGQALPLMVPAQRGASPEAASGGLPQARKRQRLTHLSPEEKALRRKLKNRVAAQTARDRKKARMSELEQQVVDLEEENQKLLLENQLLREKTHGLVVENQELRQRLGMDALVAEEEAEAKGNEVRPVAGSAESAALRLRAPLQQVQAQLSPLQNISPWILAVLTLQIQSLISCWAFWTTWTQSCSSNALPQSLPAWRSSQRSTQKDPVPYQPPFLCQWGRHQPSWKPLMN
Paired box protein Pax-6 (Homo sapiens), sequence (P26367 whole entry, looked up): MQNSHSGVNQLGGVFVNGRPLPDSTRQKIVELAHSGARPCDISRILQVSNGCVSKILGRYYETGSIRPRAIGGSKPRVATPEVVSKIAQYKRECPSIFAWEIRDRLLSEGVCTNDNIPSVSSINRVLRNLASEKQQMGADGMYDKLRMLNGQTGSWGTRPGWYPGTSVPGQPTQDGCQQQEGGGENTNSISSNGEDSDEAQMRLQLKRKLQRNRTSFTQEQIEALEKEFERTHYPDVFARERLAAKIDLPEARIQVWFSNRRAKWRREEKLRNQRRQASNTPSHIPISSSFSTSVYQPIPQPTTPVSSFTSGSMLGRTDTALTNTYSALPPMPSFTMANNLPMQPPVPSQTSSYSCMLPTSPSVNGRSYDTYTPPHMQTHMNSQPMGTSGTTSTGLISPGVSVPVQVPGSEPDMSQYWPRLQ
Transcription factor Sp1 (Homo sapiens), sequence (P08047 whole entry, looked up): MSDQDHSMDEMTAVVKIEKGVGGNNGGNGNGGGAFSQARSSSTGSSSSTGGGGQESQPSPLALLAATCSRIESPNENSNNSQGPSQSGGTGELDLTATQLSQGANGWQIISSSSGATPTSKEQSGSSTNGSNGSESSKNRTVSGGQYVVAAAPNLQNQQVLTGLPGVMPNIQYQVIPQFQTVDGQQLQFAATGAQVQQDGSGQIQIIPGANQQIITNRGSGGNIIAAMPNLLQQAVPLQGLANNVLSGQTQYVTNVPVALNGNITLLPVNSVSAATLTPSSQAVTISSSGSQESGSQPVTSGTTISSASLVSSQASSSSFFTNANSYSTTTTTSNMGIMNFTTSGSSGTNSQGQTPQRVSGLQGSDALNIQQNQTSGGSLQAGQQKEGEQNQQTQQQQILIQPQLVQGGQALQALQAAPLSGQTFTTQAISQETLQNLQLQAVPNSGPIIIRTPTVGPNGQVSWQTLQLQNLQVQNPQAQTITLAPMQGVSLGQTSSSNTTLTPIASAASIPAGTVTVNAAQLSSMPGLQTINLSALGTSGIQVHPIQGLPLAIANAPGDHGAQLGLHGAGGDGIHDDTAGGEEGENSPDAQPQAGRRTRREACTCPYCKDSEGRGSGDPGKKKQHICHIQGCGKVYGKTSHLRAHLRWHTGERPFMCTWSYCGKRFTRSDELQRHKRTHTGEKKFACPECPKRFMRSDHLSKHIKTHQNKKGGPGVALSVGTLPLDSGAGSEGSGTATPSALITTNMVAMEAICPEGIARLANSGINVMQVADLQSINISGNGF
Signal transducer and activator of transcription 3 (Homo sapiens), sequence (P40763 whole entry, looked up): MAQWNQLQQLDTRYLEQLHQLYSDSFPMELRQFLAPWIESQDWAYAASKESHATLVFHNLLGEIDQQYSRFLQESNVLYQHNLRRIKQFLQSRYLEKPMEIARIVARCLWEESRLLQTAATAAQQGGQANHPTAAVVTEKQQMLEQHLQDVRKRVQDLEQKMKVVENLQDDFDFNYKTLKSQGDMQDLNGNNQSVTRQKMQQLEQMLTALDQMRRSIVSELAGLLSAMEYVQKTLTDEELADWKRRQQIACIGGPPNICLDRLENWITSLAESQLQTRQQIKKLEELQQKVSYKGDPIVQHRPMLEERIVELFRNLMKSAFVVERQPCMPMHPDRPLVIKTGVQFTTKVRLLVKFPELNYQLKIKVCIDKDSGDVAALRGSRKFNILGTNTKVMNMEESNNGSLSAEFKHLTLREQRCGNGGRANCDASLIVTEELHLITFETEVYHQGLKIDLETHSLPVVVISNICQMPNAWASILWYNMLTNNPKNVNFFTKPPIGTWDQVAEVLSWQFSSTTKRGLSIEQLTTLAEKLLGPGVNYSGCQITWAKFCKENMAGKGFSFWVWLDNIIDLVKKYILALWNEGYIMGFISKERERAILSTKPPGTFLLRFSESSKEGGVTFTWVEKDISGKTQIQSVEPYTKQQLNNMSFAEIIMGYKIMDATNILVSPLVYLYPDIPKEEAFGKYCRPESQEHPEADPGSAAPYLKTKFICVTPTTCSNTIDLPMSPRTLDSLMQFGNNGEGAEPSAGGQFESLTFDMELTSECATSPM
Estrogen-related receptor gamma (Homo sapiens), sequence (P62508 whole entry, looked up, the tested form may be a part): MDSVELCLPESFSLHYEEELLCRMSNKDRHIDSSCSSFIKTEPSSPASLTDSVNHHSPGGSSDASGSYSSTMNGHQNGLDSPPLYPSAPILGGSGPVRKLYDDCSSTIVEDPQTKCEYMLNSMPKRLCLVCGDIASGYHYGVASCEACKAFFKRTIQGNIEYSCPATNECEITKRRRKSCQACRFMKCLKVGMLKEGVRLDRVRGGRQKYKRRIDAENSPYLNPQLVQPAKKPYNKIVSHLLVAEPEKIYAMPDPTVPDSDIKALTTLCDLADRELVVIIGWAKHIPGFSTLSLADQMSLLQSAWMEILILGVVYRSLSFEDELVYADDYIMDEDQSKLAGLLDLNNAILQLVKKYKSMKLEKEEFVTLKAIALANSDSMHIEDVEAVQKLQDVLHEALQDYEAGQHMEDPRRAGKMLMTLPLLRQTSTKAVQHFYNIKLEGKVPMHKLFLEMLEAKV
Estrogen receptor (Homo sapiens), sequence (P03372 whole entry, looked up, the tested form may be a part): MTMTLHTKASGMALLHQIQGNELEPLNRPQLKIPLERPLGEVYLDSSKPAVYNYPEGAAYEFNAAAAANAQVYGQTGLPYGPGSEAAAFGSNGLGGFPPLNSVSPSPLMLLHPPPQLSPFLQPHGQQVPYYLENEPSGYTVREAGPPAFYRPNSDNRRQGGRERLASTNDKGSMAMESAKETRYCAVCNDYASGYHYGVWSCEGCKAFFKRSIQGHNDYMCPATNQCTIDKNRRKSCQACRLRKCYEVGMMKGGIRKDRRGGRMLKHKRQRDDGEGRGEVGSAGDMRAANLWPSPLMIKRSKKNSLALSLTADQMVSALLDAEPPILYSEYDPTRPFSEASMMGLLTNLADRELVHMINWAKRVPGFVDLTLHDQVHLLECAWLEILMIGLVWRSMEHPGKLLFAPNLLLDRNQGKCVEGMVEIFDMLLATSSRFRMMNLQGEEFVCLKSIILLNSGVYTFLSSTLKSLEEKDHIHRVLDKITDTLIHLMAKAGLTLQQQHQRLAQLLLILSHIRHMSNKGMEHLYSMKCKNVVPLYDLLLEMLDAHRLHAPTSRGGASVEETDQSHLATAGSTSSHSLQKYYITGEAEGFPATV
Steroid hormone receptor ERR1 (Homo sapiens), sequence (P11474 whole entry, looked up, the tested form may be a part): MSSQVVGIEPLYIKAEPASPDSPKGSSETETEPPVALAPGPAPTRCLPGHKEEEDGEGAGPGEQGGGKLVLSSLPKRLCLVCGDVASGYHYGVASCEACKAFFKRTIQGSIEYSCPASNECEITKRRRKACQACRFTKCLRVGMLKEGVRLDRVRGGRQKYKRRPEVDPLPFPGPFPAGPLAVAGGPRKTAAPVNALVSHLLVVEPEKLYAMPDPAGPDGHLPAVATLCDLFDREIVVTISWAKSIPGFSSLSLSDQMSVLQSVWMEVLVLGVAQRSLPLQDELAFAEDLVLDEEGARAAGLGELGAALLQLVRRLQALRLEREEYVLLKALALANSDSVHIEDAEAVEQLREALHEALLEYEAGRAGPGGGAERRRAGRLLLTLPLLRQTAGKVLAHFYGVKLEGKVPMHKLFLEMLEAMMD
Nuclear receptor subfamily 1 group I member 3 (Homo sapiens), sequence (Q14994 whole entry, looked up, the tested form may be a part): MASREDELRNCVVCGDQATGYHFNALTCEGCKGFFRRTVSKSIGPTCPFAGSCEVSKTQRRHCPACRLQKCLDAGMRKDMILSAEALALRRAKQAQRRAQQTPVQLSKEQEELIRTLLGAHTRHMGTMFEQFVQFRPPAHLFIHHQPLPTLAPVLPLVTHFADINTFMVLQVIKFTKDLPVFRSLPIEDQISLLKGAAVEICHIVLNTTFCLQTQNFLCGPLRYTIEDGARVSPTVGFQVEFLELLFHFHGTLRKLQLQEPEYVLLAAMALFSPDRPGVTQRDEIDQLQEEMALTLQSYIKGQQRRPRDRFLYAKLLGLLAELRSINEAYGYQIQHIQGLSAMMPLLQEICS

The term AC50 denotes the concentration at which the activity in the assay is half-maximal. Turning to `CC1(C)S[C@@H]2[C@H](NC(=O)COc3ccccc3)C(=O)N2[C@H]1C(=O)O`, the call in test [1], in [3], in [4], in [5], in test [6] and in test [7] was inactive. Further, the compound was called inactive in [8], in test [9], in test [10], in test [11], in [12] and in test [13]. The outcome in test [14] was inactive. The AC50 in [2] was 4.35 µM (active).

`C[Si](C)(CCCN)O[Si](C)(C)CCCN`: the compound was classed as inactive in [1], in test [2], in test [3], in test [4], in [5] and in test [6]. Further, the result in test [8], in [15], in test [16], in [11], in test [12] and in test [17] was inactive. Also, in [7], the AC50 was 54.5 µM (active).

`Cc1cccc(N)n1`: the compound was called inactive in [1], in test [2], in test [3], in test [4], in test [5] and in test [6]. The result in test [7], in test [8], in test [15], in test [10], in [16] and in test [12] was inactive. The outcome in [13] was inactive.

With `CCCCC(CC)COC(=O)c1ccccc1O` (stereo unspecified), the compound was called inactive in test [1], in test [3], in test [4], in [5], in [6] and in test [7]. For the same compound, the compound was called inactive in [9], in test [15], in test [10], in [16], in test [11] and in test [18]. Also, the compound was classed as inactive in test [20], in test [12] and in test [14]. Besides, the AC50 in test [2] was 15.3 µM (active); in [19] it was 50 µM (active).

Turning to `CCCCCC/C=C\CCCCCCCC(=O)O`, the call in test [1], in [2], in [3], in [4], in [5] and in [6] was inactive. The compound was called inactive in test [7], in test [8], in [9], in test [10], in test [16] and in test [11]. For the same compound, the call in test [12] and in test [17] was inactive.
